Measured values reported in PubChem BioAssay AID720690 (Broad Institute, 2013).
Measured potencies and affinities stand elsewhere. The source made the active and inactive calls.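 The calls were made as follows: active = every repeat run showing a signal drop whose fitted half-maximal concentration is at most twice the top tested concentration; inconclusive = repeat runs disagree, or flat partial drop, or poor fit; inactive = the rest.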

experiment: general mammalian cell viability loss – activator set, cherry-pick, cytotoxicity control for miR-122 modulator project, dose response (AID 720690); details: HEK293T viability, CellTiter-Glo luminescence, 48 h; series mostly up to 26 µM; activity change, negative = cytotoxicity: at the top concentration;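 also: 0% = neutral control wells and -100% = MG132 cytotoxic control wells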

| SMILES | activity change, negative = cytotoxicity |
| --- | --- |
| COc1ccc(-c2c(C)nn3c(N)c(-c4ccccc4)cnc23)cc1OC | 21.1% (inactive) |
| Cc1ccc(S(=O)(=O)NCCCNS(C)(=O)=O)cc1 | 7.67% (inactive) |
| CC(C)C(=O)Nc1ccc2c(c1)C(=O)N(C)[C@@H]1CC[C@H](CC(=O)NCc3cccc(F)c3)O[C@H]1CO2 | 4.42% [at 23.5 µM] (inactive) |
| CO[C@@H]1CN(C)C(=O)c2ccc(NS(=O)(=O)c3ccc(C)cc3)cc2OC[C@@H](C)N(C(=O)NC(C)C)C[C@H]1C | 8.28% (inactive) |
| CCN(CC)CCNc1nc(-c2ccccc2)nnc1C(F)(F)F | -4.86% (inactive) |
| CC(C)C(=O)Nc1ccc2c(c1)C(=O)N(C)[C@H]1CC[C@H](CC(=O)NCCc3ccccc3)O[C@H]1CO2 | -2.16% (inactive) |
| CCCNC(=O)C[C@H]1CC[C@H]2[C@@H](COc3ccc(NC(=O)c4cc(F)cc(F)c4)cc3C(=O)N2C)O1 | 1.72% (inactive) |
| CN(C)CCCNC(=O)C[C@H]1CC[C@H]2[C@@H](COc3ccc(NC(=O)c4ccccc4F)cc3C(=O)N2C)O1 | 3.67% (inactive) |
| O=C(Nc1ccc(F)cc1)N1C[C@H]2[C@@H](c3ccccc31)[C@H](CO)N2C(=O)c1ccncc1 | -3.65% (inactive) |
| COc1cccc(-c2csc(N3CCN(CC(=O)Nc4ccc5c(c4)OCO5)CC3)n2)c1 | 5.74% (inactive) |
| CN1C(=O)c2cc(NC(=O)c3cccc(F)c3)ccc2OC[C@@H]2O[C@H](CC(=O)O)CC[C@@H]21 | -7.57% [at 23.5 µM] (inactive) |
| CC(=O)Nc1ccc2c(c1)C(=O)N(C)[C@@H]1CC[C@H](CC(=O)NCCCN3CCOCC3)O[C@@H]1CO2 | 3.3% [at 23.5 µM] (inactive) |
| COC(=O)C[C@H]1CC[C@H]2[C@H](COc3ccc(NC(=O)NC(C)C)cc3C(=O)N2C)O1 | 2.42% (inactive) |
| COC(=O)C[C@H]1CC[C@@H]2[C@@H](COc3ccc(NC(=O)c4ccc(F)c(F)c4)cc3C(=O)N2C)O1 | -4.61% (inactive) |
| CCN(C[C@H]1N[C@@H](CO)[C@@H]1c1ccc(C2=CCCC2)cc1)C(=O)c1ccncc1 | -36.7% (inactive) |
| CCCNC(=O)N1[C@H](CNC(=O)c2ccc(F)cc2)[C@H](c2ccccc2)[C@@H]1CO | -5.2% [at 23.5 µM] (inactive) |
| CCNC(=O)Nc1ccc2c(c1)C(=O)N(C)[C@H]1CC[C@H](CC(=O)Nc3cccc(F)c3)O[C@@H]1CO2 | -2.47% (inactive) |
| CC(=O)N(C)C[C@H]1Oc2cc(/C=C/c3ccccc3)ccc2S(=O)(=O)N([C@@H](C)CO)C[C@H]1C | -1.21% (inactive) |
| CC(=O)Nc1ccc2c(c1)C(=O)N(C)[C@@H]1CC[C@@H](CC(=O)NCc3ccc(Cl)cc3)O[C@H]1CO2 | 0.467% [at 23.5 µM] (inactive) |
| CC(=O)N1[C@H](CNC(=O)C2CC2)[C@H](c2ccc(-c3cccc(F)c3)cc2)[C@@H]1CO | -11.7% (inactive) |

| SMILES | activity change, negative = cytotoxicity |
| --- | --- |
| CN1C(=O)c2cc(NC(=O)c3cccc(F)c3)ccc2OC[C@H]2O[C@@H](CC(=O)O)CC[C@@H]21 | -1.64% (inactive) |
| Cc1cc(C)cc(NC(=O)Nc2ccc3c(c2)C(=O)N(C)[C@@H]2CC[C@H](CC(=O)O)O[C@@H]2CO3)c1 | 5.14% (inactive) |
| CNC(=O)C[C@H]1CC[C@@H]2[C@H](COc3ccc(NC(=O)C(C)C)cc3C(=O)N2C)O1 | -17.7% [at 23.5 µM] (inactive) |
| Cc1cc(C(=O)Nc2ccc3c(c2)C(=O)N(C)[C@H]2CC[C@H](CC(=O)N[C@@H](C)c4ccccc4)O[C@H]2CO3)no1 | -13% (inactive) |
| CCC(=O)N1[C@H](CO)[C@@H](c2ccccc2)[C@@H]1CN(CC)C(=O)c1cccc(F)c1 | -9.04% (inactive) |
| C[C@H]1CN([C@@H](C)CO)C(=O)c2cc(C#CC3CCCC3)cnc2O[C@H]1CN(C)C(=O)Cc1ccccn1 | -7.48% (inactive) |
| Cc1ccc(S(=O)(=O)Nc2ccc3c(c2)C(=O)N(C)[C@@H]2CC[C@@H](CC(=O)NCCc4ccncc4)O[C@@H]2CO3)cc1 | -7.64% (inactive) |
| CC(=O)N(C)C[C@H]1Oc2cc(C#Cc3ccc(F)cc3)ccc2S(=O)(=O)N([C@H](C)CO)C[C@H]1C | -17.6% (inactive) |
| CNC(=O)C[C@H]1CC[C@H]2[C@H](COc3ccc(NC(=O)c4cccc(F)c4)cc3C(=O)N2C)O1 | -2.89% (inactive) |
| COC(=O)C[C@@H]1CC[C@@H]2[C@@H](COc3ccc(NS(=O)(=O)c4ccccc4F)cc3C(=O)N2C)O1 | 5.53% (inactive) |
| Cc1ccccc1NCN1C(=O)C2C3C=CC(C3)C2C1=O (centres undefined) | 3.51% (inactive) |
| CCN(C[C@H]1N[C@@H](CO)[C@@H]1c1ccc(C2=CCCC2)cc1)C(=O)c1cccnc1 | -10.3% (inactive) |
| CNC(=O)C[C@H]1CC[C@@H]2[C@@H](COc3ccc(NC(=O)Nc4ccc(Cl)cc4)cc3C(=O)N2C)O1 | 2.16% [at 23.5 µM] (inactive) |
| O=C(N/N=C/c1ccco1)c1cccc(N2CCCC2=O)c1 | -1.22% (inactive) |
| C[C@H]1CN([C@@H](C)CO)S(=O)(=O)c2ccc(C3=CCCC3)cc2O[C@H]1CN(C)Cc1cccnc1 | -11.6% (inactive) |
| CCNC(=O)C[C@@H]1CC[C@@H]2[C@@H](COc3ccc(NC(=O)c4ccccc4)cc3C(=O)N2C)O1 | -2.68% [at 23.5 µM] (inactive) |
| CC(=O)N(C)C[C@H]1[C@@H](c2ccc(-c3ccc(F)cc3)cc2)[C@@H](CO)N1C(C)=O | 10.1% (inactive) |
| Cc1ccc(-c2ccc3c(c2)O[C@H](CN(C)Cc2cncnc2)[C@H](C)CN([C@@H](C)CO)S3(=O)=O)cc1 | -21.3% (inactive) |
| CCC(=O)N(C)C[C@H]1Oc2cc(C#Cc3ccccc3)ccc2S(=O)(=O)N([C@@H](C)CO)C[C@H]1C | -24.3% (inactive) |
